From PubChem BioAssay AID1850 (Southern Research Specialized Biocontainment Screening …, 2009)
Hit rate of the full screen: of about 310,000 compounds, about 1,000 (0.32%) were called active. Not all results are given here. Entries with a potency or affinity are not part of this list. A number with no mark means an inactive call. No rule for the calls is given here.

Test: PhoP regulon inhibitors, Salmonella typhi PhoP promoter GFP reporter, confirmatory (AID 1850);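 also: 0% = induced wells with vehicle and 100% = uninduced wells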
Conditions: fluorescence, 4 h, at 50 µM, stronger effect = higher value

In order of rising inhibition:
1. Cc1ccc(/C(O)=C/c2nc3cc(C)ccc3oc2=O)cc1  -48.6%
2. NC1=NC[C@H](Cc2ccccc2)N1CCc1cc(C(F)(F)F)cc(C(F)(F)F)c1  -32.4%
3. O=c1oc2ccc(Cl)cc2nc1/C=C(\O)c1ccco1  -30.4%
4. CC(C)C/C(O)=C/c1nc2cc(Cl)ccc2oc1=O  -18.3%
5. Cc1ccc(S(=O)(=O)N2CCCN(S(=O)(=O)c3ccc(C(F)(F)F)cc3)CC2)cc1  -17.3%
6. COC(=O)C1=CO[C@@H](OC2OC(CO)C(O)C(O)C2O)[C@@H]2C(CO)=CC[C@H]12 (some centres undefined)  -13%
7. Cc1ccc2oc(=O)c(/C=C(\O)C(C)(C)C)nc2c1  -12.4%
8. Cc1ccc(/C(O)=C/c2nc3ccccc3oc2=O)cc1  -11.1%
9. C#CCOCCOCCOCCNc1nc(N2CCOCC2)nc(N2CCN(C(=O)CCCCCCCCCCNC(=O)[C@H](CO)n3cc(CCCCCN)nn3)CC2)n1  -10.9%
10. CCCCCCC(C)n1cc(C(C)=O)c(=O)n(C)c1=O (centres undefined)  -9.33%
11. O=C(COC(=O)/C=C/c1ccc([N+](=O)[O-])cc1)NCc1ccccc1  -8.81%
12. COc1ccc(CSc2nnnn2Cc2ccccc2)cc1OC  -8.33%
13. O=C1OCCN1/N=C/c1ccc([N+](=O)[O-])o1  -7.99%
14. O=C1C2C(C(=O)N1/N=C/c1ccc([N+](=O)[O-])o1)C1C=CC2C12CC2 (centres undefined)  -7.07%
15. Cc1ccc(C(=O)CCS(=O)(=O)c2ccc(Br)cc2)cc1  -6.22%
16. CN1CCC(OC(=O)c2ccccc2Cl)CC1  -6.15%
17. O=C(O)c1ccc2c(c1)N(Cc1ccccc1)C(=O)c1ccccc1S2=O (centres undefined)  -5.21%
18. COc1cc2ncnc(NCCCN3CCOCC3)c2cc1OC  -4.12%
19. COc1ccc(OCC(=O)Nc2c3c(nn2-c2ccccc2)CS(=O)(=O)C3)cc1  -4.09%
20. CC(C)(C)/C(O)=C/c1nc2ccccc2oc1=O  -3.78%
21. Cc1ccc(-c2nn(C)c(=O)c3ccccc23)cc1S(=O)(=O)NCCO  -2.47%
22. Cc1cccc2cc(CN(CCCO)C(=O)Nc3cccc(Cl)c3)c(=O)[nH]c12  -2.46%
23. O=C(c1cc(S(=O)(=O)N2CCOCC2)c(Cl)cc1Cl)N1CCCCC1  -2.41%
24. CO/N=C(\C(=O)N[C@@H]1C(=O)N2C(C(=O)O)=C(COC(N)=O)CS[C@H]12)c1ccco1  -2.22%
25. FC(F)(F)c1cc(CCN2C(=S)NC[C@@H]2CC2CCCCC2)cc(C(F)(F)F)c1  -1.84%
26. CCOc1ccc(-c2cc(C)[n+](CCO)c(-c3ccc(OCC)cc3)c2)cc1  -1.61%
27. CS(=O)(=O)Nc1cccc(C2=NN(C(=O)c3ccc(F)cc3)C(c3cccs3)C2)c1 (centres undefined)  -1.48%
28. O=C(CCS(=O)(=O)Cc1ccc(Cl)cc1)NCCc1ccccc1  -1.47%
29. Cc1ccccc1C(=O)Nc1ccnn1C1CCN(CCCc2ccccc2)CC1  -1.21%
30. Cc1nnc(N/N=C/c2c[nH]c3ccccc23)[nH]c1=O  -1.2%
31. C#CCOCCOCCOCCNc1nc(N2CCN(C(=O)[C@H]([C@@H](C)CC)n3cc(CCCCN)nn3)CC2)nc(N2CCN(C(=O)[C@H]([C@@H](C)CC)n3cc(CCCN=C(N)N)nn3)CC2)n1  -1.05%
32. OC(COc1ccccc1)CN(Cc1ccccc1)CC(O)COc1ccccc1 (centres undefined)  -0.87%
33. Cc1ccc(S(=O)(=O)NN2C(=O)c3ccccc3NC2c2ccco2)cc1 (centres undefined)  -0.11%
34. C=CCNc1nc(C(=O)OCC(=O)c2ccc(Cl)cc2)cs1  0.24%
35. COc1ccccc1CN1CC(C(=O)NC2CCCCC2)CC1=O (centres undefined)  1.61%
36. Clc1cnc(N/N=C/c2ccncc2)c(Cl)c1  1.77%
37. Cc1ccc(C(=O)CCS(=O)(=O)c2ccc(Cl)cc2)cc1  2.23%
38. CCOc1ccccc1OCc1nn2c(-c3ccc(C)cc3)nnc2s1  3%
39. COc1ccc(C(=O)OC2CCN(C)CC2)cc1  3.95%
40. COC(=O)COc1ccc(C(=O)Cn2c(NCCCO)nc3ccccc32)cc1  4.11%
41. COC(=O)c1sccc1Oc1ccc(F)cc1[N+](=O)[O-]  4.41%
42. CN1CCC(OC(=O)c2cccc(Cl)c2)CC1  4.43%
43. C#CCOCCOCCOCCNc1nc(N2CCOCC2)nc(N2CCN(C(=O)CCCCCCCCCCNC(=O)[C@H]([C@@H](C)CC)n3cc(CCCCN=C(N)N)nn3)CC2)n1  5.04%
44. CC1=NCCc2c1[nH]c1ccccc21  5.56%
45. COc1ccc(CC(=O)Oc2ccc(C(C)C)cc2)cc1S(=O)(=O)N1CCOCC1  5.73%
46. CC1=C(C(=O)OC(C)C)C(c2ccc(C)o2)C(C(=O)OC(C)C)=C(C)N1  6.14%
47. CCOC(=O)c1ncn2c1C(=O)OC2(C)C  6.54%
48. CN(C)C(=O)C12CCC(C)(C(=O)C1Br)C2(C)C (centres undefined)  7.02%
49. CN(C)C(=O)c1sccc1Oc1ccc(F)cc1[N+](=O)[O-]  7.3%
50. CCOc1ccc(-c2cc(C)[n+](CCN3CCOCC3)c(-c3ccc(OCC)cc3)c2)cc1  8.34%
51. CCCC/C=C1\CCc2c([nH]c3ccccc23)C1=O  8.47%
52. COc1ccc(CSCC(=O)Nc2ccccc2SC)cc1  8.6%
53. CN1CCC(OC(=O)c2ccccc2)CC1  8.65%
54. C#CCOCCOCCOCCNc1nc(N2CCN(C(=O)CCCCCCCCCCNC(=O)[C@H]([C@@H](C)CC)n3cc(CCCCCN)nn3)CC2)nc(N2CCN(C(=O)CCCCCCCCCCNC(=O)[C@H](CO)n3cc(CCCCCN)nn3)CC2)n1  9.35%
55. CCCC[C@@H]1CN=C(N)N1CCc1cc(C(F)(F)F)cc(C(F)(F)F)c1  11.5%
56. CN(C)CCNC(=O)CCCNC(=O)Cn1cnc2sc3c(c2c1=O)CCCC3  12.2%
57. NC1=NC[C@H](c2ccccc2)N1CCc1cccc(F)c1  12.6%
58. COCC1=C(C(=O)OC(C)OC(=O)OC(C)C)N2C(=O)[C@@H](NC(=O)/C(=N\OC)c3csc(N)n3)[C@H]2SC1 (some centres undefined)  15.8%
59. Cc1cc(=O)[nH]c(N/N=C/c2ccccn2)n1  18.1%
